TGFb SMAD3 inh – TGF-b pathway inhibition | HepG2 CAGA-GFP TGF-b/SMAD3 reporter, GFP fluorescence, 18 h; TGF-beta stimulated, 500 pg/mL final | Potency, µM (highest dose often 46.1 µM), hits mostly inhibitors | actives 1.2% (n = 410,000); note: nearly all actives have a fitted effect of over 65% in size
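Inhibition was scored as loss of TGF-beta-induced (500 pg/mL final, 18 hours, 37 degrees C) GFP in HEPG2 cells carrying a CAGA-GFP reporter, in DMEM with 1% FBS. Well GFP was summed per cell; Activity was normalised to unstimulated and stimulated DMSO wells, then concentration-response fitting.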
TDP1 cell noCPT – qHTS for Inhibitors of human tyrosyl-DNA phosphodiesterase 1 (TDP1): qHTS in cells in absence of CPT; DT40 Tdp1-/- hTDP1 cells, no CPT, ATP luminescence, 48 h; Potency, µM (series often up to 46.2 µM), actives largely listed as inhibitors; actives 15% (n = 420,000); AID 686978, 2013; note: nearly all actives have a fitted effect of over 55% in size
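Cells were dispensed at 400 per well, compounds added by pin tool, plates incubated ≥48 hr at 37 °C, then CellTiter-Glo added for 30 min at room temperature before luminescence reading. Line: DT40 Tdp1-/- complemented with hTDP1; camptothecin omitted.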
HepG2 viability – counter-screen for TGF-b inhibitors: cytotoxicity in HepG2 cells. HepG2 CAGA-GFP viability, ATP luminescence, 18 h. Potency, µM (series often up to 46.1 µM), hits mostly cytotoxic. actives 0.76% (n = 410,000)
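HepG2 CAGA-GFP cells (1000/well, DMEM with 1% FBS) received compound, then TGF-beta at 500 pg/mL final, and were incubated 18 hours at 37 degrees C. Viability was read by CellTiter-Glo luminescence. Media-only wells were set as complete cell-killing and DMSO as no toxicity.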
TDP1 cell CPT – DT40-hTDP1 cell growth loss with CPT; chicken DT40 Tdp1-/-;hTDP1 cells + 20 nM CPT, ATP luminescence, 48 h; Potency, µM (highest dose often 46.2 µM), hits mostly inhibitors; actives 12% (n = 420,000); AID 686979; note: nearly all actives have a fitted effect of over 55% in size
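Cell growth measured by CellTiter-Glo luminescence after a minimum 48 h, 37 C compound exposure with 20 nM CPT in Tdp1-knockout DT40 cells stably expressing hTDP1, seeded 400/well; qHTS titration format.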
IL1B secr inh – inhibitors of inflammasome signaling (IL-1 beta secretion); THP-1 LPS/ATP IL-1B secretion, AlphaLISA, 16 h; hits give low values; activity change, % at 57.5 µM; actives 4.7% (n = 360,000); AID 743279; in the data active = activity change below about -50%; inconclusive = mostly about -30% to -49%
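THP-1 cells pretreated 1 hr with compounds (up to 57.5 uM final), then stimulated with LPS (250 ng/mL final) plus ATP (1.25 mM final); secreted IL-1B measured by AlphaLISA after 16 hr, decreased signal indicating inhibition.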
TDP1 block – TDP1 (human) enzyme inhibition | Q9NUW8 | recombinant TDP1, AlphaScreen DNA substrate cleavage | Potency, µM (top dose mostly 130 µM), most hits filed as inhibitors | actives 0.28% (n = 350,000) | AID 485290; note: nearly all actives have a fitted effect of over 40% in size
Target sequence (Q9NUW8 whole entry, looked up): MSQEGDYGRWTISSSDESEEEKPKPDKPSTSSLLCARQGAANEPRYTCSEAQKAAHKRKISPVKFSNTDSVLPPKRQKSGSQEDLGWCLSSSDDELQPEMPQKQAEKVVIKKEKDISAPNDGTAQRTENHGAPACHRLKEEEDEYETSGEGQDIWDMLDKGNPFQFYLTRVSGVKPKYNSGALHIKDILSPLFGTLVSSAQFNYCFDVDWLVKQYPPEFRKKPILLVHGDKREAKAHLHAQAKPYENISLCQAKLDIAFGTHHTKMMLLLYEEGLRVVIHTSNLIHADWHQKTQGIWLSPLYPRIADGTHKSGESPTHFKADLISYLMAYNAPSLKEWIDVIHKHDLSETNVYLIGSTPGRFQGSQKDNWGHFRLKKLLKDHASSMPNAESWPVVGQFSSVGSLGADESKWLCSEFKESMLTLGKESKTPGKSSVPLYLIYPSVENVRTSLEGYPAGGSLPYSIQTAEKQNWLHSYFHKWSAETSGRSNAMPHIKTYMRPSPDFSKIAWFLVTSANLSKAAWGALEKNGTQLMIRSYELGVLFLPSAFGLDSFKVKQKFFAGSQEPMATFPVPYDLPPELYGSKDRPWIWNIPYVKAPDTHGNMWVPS
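Tdp1 1 nM final; 15 min RT w/ cpd; substrate 15 nM, 5 min; beads 10 ug/ml, 10 min; AlphaScreen read. Neg ctrl: no enzyme.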
A number is an active result; n = inactive; u = inconclusive; x = no result shown; [ ] = remark or other dose. This is a sample that favours compounds with a hit; in the whole collection about 18% have one here. Unless noted, calls come from the whole dose curve; as a rule, active = well fitted curve in the direction sought with a large enough effect; inconclusive = small, poorly fitted or top-dose-only effect, or another doubt; inactive = no such curve, though single readings can be large; an effect the other way counts as inactive or inconclusive.

SMILES	TGFb SMAD3 inh	TDP1 cell noCPT	HepG2 viability	TDP1 cell CPT	IL1B secr inh	TDP1 block
CCOP(=O)(Cc1ccc(C(C)(C)CC(C)=O)o1)OCC	n	n	n	n	n	x
CN1C(=S)CN=C(c2ccccc2)c2cc(Cl)ccc21	x	15µM	x	u	x	n
Cc1onc(-c2ccccc2Cl)c1C(=O)OCC(=O)c1ccc2c(c1)OCCO2	n	15µM	n	u	n	n
COC(=O)C[C@]1(C(=O)OC)CN(C#N)N(c2ccc(Cl)cc2)C12c1ccccc1-c1ccccc12	4µM	0.92µM	n	1µM	-105	x
N[C@]1(C(=O)O)CC[C@@H](C(=O)O)C1 (racemic)	x	n	x	n	x	n
COCCNC(=O)c1c(N)n(Cc2ccco2)c2nc3ccccc3nc12	n	u	n	u	n	n
NCC[C@H](NC(=O)[C@@H](N)CCCN=C(N)N[N+](=O)[O-])C(N)=O	x	x	x	x	x	n
COC(=O)C1=C(c2c(C)noc2C)C[C@@H]2CC[C@H]1N2C(=O)N1CCOCC1	u	n	n	n	n	n
CC(=O)O[C@@H]1/C=C/[C@](C)(O)C[C@@H](C)C/C=C/[C@H]2[C@@H]3O[C@]3(C)[C@@H](C)[C@H]3[C@H](Cc4ccccc4)NC(=O)[C@@]312	n	0.46µM	n	0.52µM	n	x
O=C(COc1ccccc1)N1CCN(C/C=C/c2ccccc2)CC1	u	21µM	n	16µM	n	n
CCOc1ccc(CCNC(=O)c2ccc(-n3c(C)cc4c3CCCC4)cc2)cc1OCC	n	12µM	n	12µM	x	n
Cc1cccc(C)c1OCC(=O)Nc1ccc(Cl)cc1C(=O)c1ccccc1	u	n	n	n	x	n[12.3 µM]
COc1ccccc1-n1c(-c2ccccc2F)nc2ccccc2c1=O	n	u	n	u	n	x
CC(C)C(=O)Nc1ccc(N2CCN(C)CC2)c(F)c1	n	n	n	n	n	n
CC(C)(O)[C@@H]1[C@H]2OC(=O)[C@@H]1[C@]1(O)C[C@H]3O[C@]34C(=O)O[C@H]2[C@@]14C (tested in a mixture with another compound)	x	n	x	n	x	n
Cc1ccccc1CN1C(=O)CN=C(c2ccccc2)c2cc(Cl)ccc21	u	18µM	n	u	x	n
CCc1cccc(NC(=O)C2CCN(S(=O)(=O)c3ccc(Br)s3)CC2)c1	u	u	n	u	x	n
CCOc1ccc(C(=O)Nc2cccc(C(=O)OCc3cc(=O)n4nc(C5CC5)sc4n3)c2)cc1	n	u	n	u	x	n
COC(=O)C1=C(c2cc3ccccc3o2)C[C@@H]2CC[C@H]1N2C(=O)N1CCC(O)CC1	n	23µM	n	u	n	x
COC(=O)C1=C(c2ccc(F)cc2F)C[C@@H]2CC[C@H]1N2C(=O)N1CCCCC1	n	18µM	n	13µM	n	n
CCCCCOc1ccccc1Cn1c(=O)oc2ccc(C)cc21	n	n	n	n	x	n
Nc1c(C(=O)NCCc2ccccc2)c2nc3ccccc3nc2n1CCN1CCOCC1	u	16µM	n	21µM	-86	n
O=C(COc1ccc(Cl)cc1)Nc1ccc(Cl)cc1C(=O)c1ccccc1	n	n	n	n	x	n[12.3 µM]
Cc1ccc(-c2nnc(Nc3ccc(Br)cc3)c3ccccc23)cc1S(=O)(=O)NCc1nc2ccccc2[nH]1	u	23µM	n	u	x	x
COc1ccccc1C1Nc2ccccc2-n2c(-c3ccccc3)c3c(=O)n(C)c(=O)n(C)c3c21 (stereo unspecified)	u	6.5µM	n	n	x	n
SMILES	TGFb SMAD3 inh	TDP1 cell noCPT	HepG2 viability	TDP1 cell CPT	IL1B secr inh	TDP1 block
CC(O)CNc1ccc([N+](=O)[O-])c2cccnc12 (stereo unspecified)	n	u	n	n	n	n
Cc1nc2ccc(Cl)cc2c(=O)n1-c1ccccc1Cl	n	n	n	n	n	x
CC(C)C(=O)Nc1ccc([N+](=O)[O-])c(C(F)(F)F)c1	n	13µM	n	13µM	n	n
Cc1ccc(C)c(N2CCN(C(=O)C3CCN(Cc4nc(-c5cccc(Cl)c5)oc4C)CC3)CC2)c1	n	6.5µM	n	9.2µM	x	n
NC(=NCCc1ccc(I)cc1)SCCCc1cnc[nH]1	x	13µM	x	15µM	x	n
O=C(CN1CCOCC1)c1ccc2ccccc2c1	n	n	n	n	x	x
Cc1ccc(NC(=O)Cn2c(=O)oc3cc(S(=O)(=O)N4CCCCC4)ccc32)c(Cl)c1	u	12µM	n	u	x	n
Nc1c(C(=O)Nc2cccc(F)c2)sc2nc(-c3cccs3)ccc12	n	n	n	u	x	x
CCC(C)n1c(O)c(/C=N/N2CCOCC2)c(=O)[nH]c1=S (stereo unspecified)	n	n	n	23µM	n	n
CCOC(=O)c1ccc(N2C(=O)c3n[nH]c(-c4cccs4)c3C2c2ccc(OC)cc2OC)cc1 (stereo unspecified)	5µM	21µM	n	23µM	x	n

Screens: PubChem, National Center for Advancing Translational Sciences (NCATS)
